In PubChem BioAssay AID493216 (National Center for Advancing Translational Sciences (NCATS), 2011):
Active and inactive are the calls of the source. The call rests on the fitted dose curve.

Target: Polyunsaturated fatty acid lipoxygenase ALOX12 (Homo sapiens) (UniProt P18054)
Test: Inhibitors of 12-hLO (12-human lipoxygenase): Cuvette-Based Hit Assay for Validation of Followup Compounds
Conditions: purified 12-hLO, cuvette absorbance 234 nm
Protocol: The enzyme activity of 12-hLO was determined by a direct measurement of product formation by monitoring the absorbance at 234 nm in a 2 mL cuvette. IC50 values of inhibitors were obtained by measuring the enzymatic rate at a variety of concentrations (Carroll et al, Segraves et al). This assay was used to validate actives or inconclusive putative inhibitors identified in the primary screen (see related BioAssay AIDs). Assay Provider: Holman, T.R., University of California, Santa Cruz Screening Center PI: Austin, Christopher P. Screening Center: NIH Chemical Genomics Center
For control experiments, 2 mL of substrate buffer (10 uM arachidonic acid / 25 mM HEPES / 0.01% (v/v) Triton X-100, pH 8.0) was aliquoted in a cuvette with a magnetic stir bar. After equilibrium was ensured, an aliquot of inhibitor solvent was added (DMSO), and equilibrium was once again assured. The reaction was started by adding enzyme to the cuvette and the reaction was followed until completed. The inhibition experiments were performed as above, except the actual inhibitory compound was added instead of vehicle. To achieve an IC50, typically 5 concentrations of the inhibitor were studied. If the inhibitor concentration was constant, then five different reaction volumes were used. […] 3; No change in absorbance ensured. […] 5; No change in absorbance ensured. […]

Chain of Polyunsaturated fatty acid lipoxygenase ALOX12 (Homo sapiens) (P18054 whole entry, looked up): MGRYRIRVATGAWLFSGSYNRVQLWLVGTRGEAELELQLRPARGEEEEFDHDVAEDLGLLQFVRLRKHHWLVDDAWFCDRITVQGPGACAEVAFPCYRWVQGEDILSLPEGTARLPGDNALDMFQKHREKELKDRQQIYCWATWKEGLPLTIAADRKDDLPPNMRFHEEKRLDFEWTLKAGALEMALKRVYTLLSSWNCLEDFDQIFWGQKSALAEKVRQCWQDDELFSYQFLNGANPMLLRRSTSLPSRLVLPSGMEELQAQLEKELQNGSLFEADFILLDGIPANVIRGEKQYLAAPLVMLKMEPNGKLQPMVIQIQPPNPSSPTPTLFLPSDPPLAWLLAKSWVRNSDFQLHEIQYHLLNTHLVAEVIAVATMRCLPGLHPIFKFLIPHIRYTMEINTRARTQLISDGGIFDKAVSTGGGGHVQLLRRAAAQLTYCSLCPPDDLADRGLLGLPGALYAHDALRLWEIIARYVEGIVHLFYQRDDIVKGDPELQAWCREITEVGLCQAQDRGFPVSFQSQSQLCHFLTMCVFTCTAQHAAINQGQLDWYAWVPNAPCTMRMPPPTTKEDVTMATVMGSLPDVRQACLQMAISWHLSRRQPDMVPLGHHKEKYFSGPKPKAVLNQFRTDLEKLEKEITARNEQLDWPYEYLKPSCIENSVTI

`CC(Oc1ccc(Cl)cc1Cl)C(=O)Nc1ccc(S(=O)(=O)Nc2cnc3ccccc3n2)cc1` (stereo unspecified) was tested, and the Potency was 22.6 µM (active).
